Only some compounds are listed: those with a hit (about 14% of all), similar ones and a draw of the others.
HADH2 inh: qHTS Assay for Inhibitors of HADH2 (Hydroxyacyl-Coenzyme A Dehydrogenase, Type II); 3-hydroxyacyl-CoA dehydrogenase type-2 (Homo sapiens), Q99714; recombinant HADH2, NADH fluorescence, beta-hydroxybutyryl-CoA; Potency, µM (highest dose often 57.1 µM), for inactives: at the top dose activity change, negative = inhibition, hits mostly inhibitors; 73,000 tested, 3.4% active; note: potency is the fitted concentration of half-maximal effect; % is set by controls: 0 for no effect and ±100 for the full control effect; nearly all actives have a fitted effect of over 60% in size
Target sequence (Q99714 whole entry, looked up, one chain of several): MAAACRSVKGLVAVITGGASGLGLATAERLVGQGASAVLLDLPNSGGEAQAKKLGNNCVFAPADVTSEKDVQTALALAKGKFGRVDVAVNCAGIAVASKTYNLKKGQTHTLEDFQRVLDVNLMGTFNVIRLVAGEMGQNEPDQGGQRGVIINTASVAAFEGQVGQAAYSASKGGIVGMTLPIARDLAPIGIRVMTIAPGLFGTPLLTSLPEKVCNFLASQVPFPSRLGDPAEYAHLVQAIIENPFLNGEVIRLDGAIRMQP
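Activity measured as NADH fluorescence gain (360/450 nm), taken as the change between first and last reads of a 4-min kinetic run. Conditions: pH 9.0 Tris buffer, 20 nM E. coli-expressed His-tagged enzyme, 1 mM NAD+, 90 uM beta-hydroxybutyryl-CoA; 15-min compound preincubation.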
A350 fluor: qHTS Assay for Spectroscopic Profiling in A350 Spectral Region; Compound autofluorescence, 340/450 nm, Alexa 350 dye-equivalents; hits give high values; max dye-equivalent concentration, M; 59,000 tested, 11% active; in the data active = max dye-equivalent concentration above about 10 nM; inconclusive = mostly about 1.1 nM to 9.6 nM
CRE Fsk mod: Cell signaling CRE-BLA (Fsk stim) | CHO CRE-bla reporter (cAMP response element driving beta-lactamase), forskolin EC10, beta-lactamase ratio | AID 662, 2007 | 71,000 tested, 2.5% active | Potency, µM (doses to about 38.2 µM), inactives show at the top dose activity change, negative = inhibition, hits mostly activators; active = well fitted activation curve with a large enough effect in the signal ratio, with a control signal flat, not every such curve was filed as active; inconclusive = small, poorly fitted or top-dose-only effect, or effect the other way, or a change in a side signal; the % refers to the signal ratio; note: potency is the fitted concentration of half-maximal effect; % of control where 0% means no effect
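CRE-bla CHO cells stimulated with EC10 NKH 477 (water-soluble forskolin) and compound titrations, 3 h at 37C; beta-lactamase read with CCF4 after 2 h at room temperature. Activity from 460/530 nm emission ratio, AC50 values for positive or negative modulation.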
HSD17B inh: qHTS Assay for Inhibitors of HSD17B4, hydroxysteroid (17-beta) dehydrogenase 4; Potency, µM (highest dose often 57.1 µM), for inactives: at the top dose activity change, negative = inhibition, hits mostly inhibitors; 75,000 tested, 7.6% active; recombinant HSD17B10, NADH fluorescence kinetic; 3-hydroxyacyl-CoA dehydrogenase type-2 (Homo sapiens), Q99714; AID 893, 2007;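 note: the protocol describes HADH2 (HSD17B10) and not the HSD17B4 of the title; potency is the fitted concentration of half-maximal effect; % is set by controls: 0 for no effect and ±100 for the full control effect; nearly all actives have a fitted effect of over 70% in size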
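Activity followed as NADH fluorescence increase (ex 360, em 450 nm) every 30 seconds for 4 min, using final 90 uM beta-hydroxybutyryl CoA and 1 mM NAD+. Recombinant His-tagged enzyme, 20 nM, pH 9.0 Tris buffer, 15 min compound preincubation.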
AID923: qHTS Assay for Allosteric/Competitive Inhibitors of Caspase-1: Spectroscopic Profiling in AFC Spectral Region; Potency, µM (top dose mostly 57.5 µM), for inactives: at the top dose fluorescence increase, most hits filed as activators; compound fluorescence, AFC spectral region (405/520 nm); 75,000 tested, 1.1% active; AID 923, 2007; note: potency is the fitted concentration of half-maximal effect; 0% is about no effect
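Compound autofluorescence profiled at 405 nm ex/520 nm em during kinetic caspase 1 run (50 nM enzyme, 5 uM Ac-WEHD-AFC, HEPES pH 7.5, 10 mM DTT). Titration up to 57 uM; baseline from regression intercept, normalized to AFC standard curve.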
4-MU autofl: qHTS Assay for Spectroscopic Profiling in 4-MU Spectral Region | compound autofluorescence, 340/450 nm, 4-MU equivalents; hits give high values | max dye-equivalent concentration, M | 59,000 tested, 11% active; in the data active = max dye-equivalent concentration above about 10 nM; inconclusive = mostly about 1.1 nM to 9.6 nM
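Intrinsic fluorescence at 340/450 nm (ex/em) was read after 15 min at room temperature in pH 8.0, 100 mM Tris. Each compound concentration expressed as 4-MU-equivalent concentration from a six-point 4-MU standard series on each plate.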
Numbers without * were called inactive; ! = a repeat was not active; [ ] = dose if it differs, or a comment. Unless noted, calls come from the whole dose curve; as a rule, active = well fitted curve in the direction sought with a large enough effect; inconclusive = small, poorly fitted or top-dose-only effect, or another doubt; inactive = no such curve, though single readings can be large; an effect the other way counts as inactive or inconclusive.

For CCCC[N+]1(C)[C@@H]2CC(OC(=O)[C@@H](CO)c3ccccc3)C[C@H]1[C@H]1O[C@H]12 (stereo partly drawn) the results were HADH2 inh -5.4%, A350 fluor inactive, CRE Fsk mod -1.6%, HSD17B inh 5.2%, AID923 -2.0% and 4-MU autofl inactive.
`C=C(C)C(=O)OCC1CO1` (stereo not drawn) gave HADH2 inh -12.0%, CRE Fsk mod -10.3%, HSD17B inh -0.6% and AID923 -2.2%.
`CCN1C[C@]2(C)CC[C@@H](O)[C@]34[C@@H]5CC6[C@@H](OC)C[C@@](O)([C@H]5[C@@H]6O)[C@@H](C[C@@H]23)[C@H]14` gave HADH2 inh -10.9%, A350 fluor inconclusive, CRE Fsk mod -9.8%, HSD17B inh 2.2%, AID923 -3.6% and 4-MU autofl inconclusive.
Screening CCC1(CCSC(=N)N)C(=O)NC(=O)NC1=O returned HADH2 inh 9.0%[11.4 µM], A350 fluor inactive, CRE Fsk mod 5.1%[7.6 µM], HSD17B inh 7.2%[11.4 µM], AID923 -0.7%[11.5 µM] and 4-MU autofl inactive.
For CN1CC(CO)=C[C@H]2c3cccc4[nH]cc(c34)C[C@H]21 the results were HSD17B inh inconclusive and AID923 12.0%.
`COc1cc2c(cc1OC)-c1c(O)c(OC)cc3c1[C@@H](C2)N(C)CC3` gave HADH2 inh -108.0%, A350 fluor inconclusive, CRE Fsk mod inconclusive and 4-MU autofl inconclusive.
Screening CC(C)C[C@H](NP(=O)(O)O[C@@H]1O[C@@H](C)[C@@H](O)[C@@H](O)[C@H]1O)C(=O)N[C@@H](Cc1c[nH]c2ccccc12)C(=O)O returned HADH2 inh 9.4%, A350 fluor inactive, CRE Fsk mod -2.7%, HSD17B inh 3.9%, AID923 0.4% and 4-MU autofl inactive.
For CN(C)CCCNc1c2c(nc3ccc(Cl)cc13)CCCC2 the results were HADH2 inh 17.2%[11.4 µM], A350 fluor 1e-07M*, CRE Fsk mod 0.8%[7.6 µM], HSD17B inh 0.9%[11.4 µM], AID923 1.5%[11.5 µM] and 4-MU autofl 9.06e-08M*.
For CC(=O)Oc1c2c(c(CC=C(C)C)c3c1C(=O)C1=CC4CC5C(C)(C)OC(C/C=C(\C)C(=O)O)(C4=O)[C@]15O3)OC(C)(CCC=C(C)C)C=C2 (stereo partly drawn) the results were HSD17B inh 10µM* and AID923 3.9%.
For O=C(O)CN1CCN(CC(=O)O)CC(=O)[O][Hg][O]C(=O)C1 the results were HADH2 inh 2µM*, A350 fluor inconclusive, CRE Fsk mod 13.9%[7.6 µM], HSD17B inh 0.159µM*, AID923 0.6%[11.5 µM] and 4-MU autofl inactive.
For Brc1c(Br)c(Br)c2n[nH]nc2c1Br the results were HADH2 inh -10.6%, HSD17B inh inconclusive and AID923 -1.7%.
For C=CCn1c(O)c(C(CC)=NCc2cc(OC)cc(OC)c2)c(=O)[nH]c1=O the results were HADH2 inh 11.3%, A350 fluor inactive, CRE Fsk mod 10µM*, HSD17B inh -1.4%, AID923 0.1% and 4-MU autofl inactive.
Screening Cc1cc(OCC(=O)O)c2c3c(c(=O)oc2c1)CCCC3 returned HADH2 inh 31.6µM*, A350 fluor 4.32e-08M*, CRE Fsk mod inconclusive, HSD17B inh 31.6µM*, AID923 -0.9% and 4-MU autofl 3.74e-08M*.
Screening O=Cc1ccccc1 returned HADH2 inh -2.5%, CRE Fsk mod 10.9%, HSD17B inh 2.1% and AID923 4.3%.
For NC[C@@H](O)CSP(=O)(O)O the results were HADH2 inh 5.7%[11.4 µM], A350 fluor inactive, CRE Fsk mod -4.5%[7.6 µM], HSD17B inh 9.9%[11.4 µM], AID923 4.0%[11.5 µM] and 4-MU autofl inactive.
`CC(C)[C@@]1(NC(=O)[C@@H]2C[C@H]3c4cccc5[nH]cc(c45)C[C@@H]3N(C)C2)O[C@@]2(O)[C@H]3CCCN3C(=O)[C@H](Cc3ccccc3)N2C1=O` gave HADH2 inh -18.4%, CRE Fsk mod inconclusive, HSD17B inh -15.2% and AID923 2.0%.
`CC[C@H](CO)NC(=O)[C@H]1C=C2c3cccc4[nH]cc(c34)C[C@@H]2N(C)C1` gave HADH2 inh 15.8µM*, A350 fluor 4.71e-08M*, CRE Fsk mod -9.1%[17.1 µM], HSD17B inh 12.6µM*, AID923 3.1%[25.7 µM] and 4-MU autofl 5.24e-08M*.
Screening CC1(C)[C@@H]2CC[C@]1(C)CN(CCC[N+](C)(C)C)C2 returned HADH2 inh 11.5%[11.4 µM], A350 fluor inactive, CRE Fsk mod 12.9%[7.6 µM], HSD17B inh -3.1%[11.4 µM], AID923 -4.3%[11.5 µM] and 4-MU autofl inactive.
Screening C=CCn1c(O)c(C(C)=NC2CC2)c(=O)[nH]c1=O returned HADH2 inh -3.1%, A350 fluor 8.93e-08M*, CRE Fsk mod inconclusive, HSD17B inh -2.9%, AID923 2.2% and 4-MU autofl 5.13e-08M*.
Screening COc1ccc2c(c1O)-c1c(OC)c(OC)cc3c1[C@H](C2)N(C)CC3 returned HADH2 inh 2.1%, A350 fluor inactive, CRE Fsk mod -1.9%, HSD17B inh inconclusive, AID923 -1.5% and 4-MU autofl inactive.
C=CC1CC=CCC1 (stereo not drawn) was read as HADH2 inh -6.6%, CRE Fsk mod -8.6%, HSD17B inh 2.6% and AID923 0.9%.
`CCN1C[C@@]2(C)CC[C@H](O)[C@@]34[C@@H]5C[C@H]6[C@H](O)[C@@H]5[C@](O)(C[C@@H]6OC)[C@H](C[C@@H]23)[C@H]14` gave HADH2 inh 10.2%, A350 fluor inactive, CRE Fsk mod inconclusive and 4-MU autofl inactive.
For COc1ccc(C(=O)Nc2ccccc2C(=O)NC(C(=O)NCc2ccco2)C(C)C)cc1 (stereo not drawn) the results were HADH2 inh 20.2%, A350 fluor inactive, CRE Fsk mod 1.9%, HSD17B inh 10µM*, AID923 -1.6% and 4-MU autofl inactive.
`Cc1c([C@@H](C)[C@H]2NC[C@H](C)C[C@@H]2O)ccc2c1C[C@@H]1[C@H]2CC=C2C[C@@H](O)CC[C@@]21C` gave HADH2 inh -4.2%[11.4 µM], A350 fluor inactive, CRE Fsk mod -8.1%[7.6 µM], HSD17B inh 7.8%[11.4 µM], AID923 -2.1%[11.5 µM] and 4-MU autofl inactive.
Screening c1ccc(Nc2ccc(Nc3ccccc3)cc2)cc1 returned HADH2 inh inconclusive, CRE Fsk mod -16.7%, HSD17B inh 31.6µM* and AID923 -0.9%.
For O=C(O)/C=C\c1ccc[c]([Sb](=[O])([OH])[OH])c1 the results were HADH2 inh -6.9%[11.4 µM], A350 fluor 1.63e-08M*, CRE Fsk mod inconclusive, HSD17B inh 0.794µM*, AID923 -0.2%[11.5 µM] and 4-MU autofl 1.38e-08M*.

Screening data (PubChem)
